Laboratory results as given in PubChem BioAssay (NCI).
This is part of a sample that, as a whole, favours compounds with a hit. Of some 83,000 tested, about 20% had one in any assay.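 Single-concentration screen, 48 h exposure, 96-well plates. Endpoint: percent growth. Below 10 = active.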 Activity calls are given as the source filed them.

What was measured:
Assay in all cases: NCI-60 one-dose screen, 48 h (100 = growth as untreated, 0 = no growth, -100 = all killed)
Details in all cases: 10 µM unless noted
T-47D breast = system: T-47D breast
BT-549 breast = system: BT-549 breast
MDA-MB-435 melanoma = system: MDA-MB-435 melanoma
SW-620 colon = system: SW-620 colon
MCF7 breast = system: MCF7 breast
HCT-116 colon = system: HCT-116 colon
KM12 colon = system: KM12 colon
HCC-2998 colon = system: HCC-2998 colon

Measured: growth

C/C1=C\CCC2(C)OC2CC2CCC(C)(O)C(CC1)C2(C)C (centres undefined)
inactive: T-47D breast 91.7% | BT-549 breast 49.8% | MDA-MB-435 melanoma 110% | SW-620 colon 97.1% | MCF7 breast 102% | HCT-116 colon 98.6% | KM12 colon 108%

OCc1c(-c2ccccc2)nc2sccn12
inactive: T-47D breast 104% | BT-549 breast 59.3% | MDA-MB-435 melanoma 114% | SW-620 colon 98.3% | MCF7 breast 103% | HCT-116 colon 104% | KM12 colon 97.6%

Cc1ccccc1C(=O)c1ccccc1C(=O)O
inactive: T-47D breast 107% | BT-549 breast 106% | MDA-MB-435 melanoma 105% | SW-620 colon 102% | MCF7 breast 100% | HCT-116 colon 103% | HCC-2998 colon 105% | KM12 colon 107%

Nc1cccc2c1CN(C1CCC(=O)NC1=O)C2=O (centres undefined)
inactive: T-47D breast 97.5% | BT-549 breast 105% | MDA-MB-435 melanoma 101% | SW-620 colon 95.6% | MCF7 breast 94.5% | HCT-116 colon 114% | KM12 colon 98.1%

Cc1cc(Cl)ccc1OC(C)C(=O)Nc1nnc(C2CC2)s1 (centres undefined)
inactive: T-47D breast 90.9% | BT-549 breast 116% | MDA-MB-435 melanoma 102% | SW-620 colon 103% | MCF7 breast 112% | HCT-116 colon 94.7% | KM12 colon 107%

O=C(O)c1cccc([N+](=O)[O-])c1/C=C/c1ccccc1
inactive: T-47D breast 95.2% | BT-549 breast 106% | MDA-MB-435 melanoma 105% | SW-620 colon 96.7% | MCF7 breast 95.5% | HCT-116 colon 94.3% | HCC-2998 colon 103% | KM12 colon 99.8%

COC(=O)c1ccc(C)cc1
inactive: T-47D breast 91.4% | BT-549 breast 120% | MDA-MB-435 melanoma 101% | SW-620 colon 101% | MCF7 breast 91.7% | HCC-2998 colon 109% | KM12 colon 108%

COc1ccc(OC)c(NC(=O)c2cc(S(=O)(=O)N3CCc4ccccc43)ccc2OC)c1
inactive: T-47D breast 93.4% | BT-549 breast 104% | MDA-MB-435 melanoma 96.1% | SW-620 colon 96.7% | MCF7 breast 113% | HCT-116 colon 72.2% | KM12 colon 111%

C/C(=C\c1csc(C)n1)[C@@H]1C[C@@H]2O[C@]2(C)CCC[C@H](C)[C@H](O)[C@@H](C)C(=O)C(C)(C)[C@@H](O)CC(=O)N1
active: T-47D breast -21.8% | BT-549 breast -45.3% | MDA-MB-435 melanoma -79.7% | SW-620 colon -98.6% | MCF7 breast -82.1% | HCT-116 colon -79.1% | KM12 colon -99.2%

CCCCn1c(=O)c(C2CNC(=O)c3ccccc3N2)cc2ccccc21 (centres undefined)
inactive: T-47D breast 93.7% | BT-549 breast 97.8% | MDA-MB-435 melanoma 105% | SW-620 colon 99.2% | MCF7 breast 99.6% | HCT-116 colon 94.9% | HCC-2998 colon 108% | KM12 colon 101%

COc1cc(/C=C/C(=O)c2ccc(NC(=O)CN3CCN(c4cc5c(cc4F)c(=O)c(C(=O)O)cn5C4CC4)CC3)cc2)cc(OC)c1OC
active: BT-549 breast -86.7% | MDA-MB-435 melanoma -1.52% | SW-620 colon 6.38% | HCC-2998 colon -11.6% | KM12 colon -65.1%
inactive: T-47D breast 17.5% | MCF7 breast 26.5%

CCCCNc1nnc(-c2cc(-c3cc4ccccc4o3)nn2-c2ccccc2)o1
inactive: T-47D breast 76.7% | BT-549 breast 96.7% | MDA-MB-435 melanoma 101% | SW-620 colon 103% | MCF7 breast 73.8% | HCT-116 colon 89.4% | KM12 colon 103%

CC(C)C(C(=O)CCN(C)C)c1ccc(Cl)cc1 (centres undefined)
inactive: T-47D breast 82.9% | BT-549 breast 90.5% | MDA-MB-435 melanoma 107% | SW-620 colon 108% | MCF7 breast 87.4% | HCC-2998 colon 104% | KM12 colon 104%

Cc1ccc2c(c1)C(C)Cc1c(N(C)C)ncnc1N2C (centres undefined)
active: MDA-MB-435 melanoma -6.18%
inactive: T-47D breast 34.8% | BT-549 breast 30.6% | SW-620 colon 20.6% | MCF7 breast 16.9% | HCT-116 colon 19% | HCC-2998 colon 58.2% | KM12 colon 26.2%

Nc1nc(Cl)c2c(ncn2Cc2ccc(CCl)cc2)n1
inactive: T-47D breast 90.2% | MDA-MB-435 melanoma 95.5% | SW-620 colon 93.3% | MCF7 breast 72.5% | HCT-116 colon 94.2% | KM12 colon 94.3%
active: BT-549 breast 6.29%

CCOC(=O)C1=C(CSC(=S)N(C2CCCCC2)C2CCCCC2)N(C)C(=O)NC1c1ccccc1 (centres undefined)
inactive: T-47D breast 50.2% | BT-549 breast 66.3% | MDA-MB-435 melanoma 58.1% | SW-620 colon 37.2% | MCF7 breast 46.4% | HCT-116 colon 26.2% | HCC-2998 colon 71.9% | KM12 colon 55.7%

COc1ccc(-c2nc3sccn3c2-c2ccnc(NCCCNS(=O)(=O)c3ccc(C)cc3)n2)cc1
inactive: BT-549 breast 42.5% | MDA-MB-435 melanoma 23.4% | SW-620 colon 38.6% | MCF7 breast 34.3% | HCT-116 colon 25% | HCC-2998 colon 25.9% | KM12 colon 20.6%
active: T-47D breast -6.34%

O=C1CCCCC=C1C[N+](=O)[O-]
inactive: T-47D breast 70.3% | BT-549 breast 97.2% | MDA-MB-435 melanoma 92.9% | SW-620 colon 39.6% | MCF7 breast 84.4% | HCT-116 colon 62.5% | KM12 colon 105%

CC/C=C\C[C@H](O)C/C=C1/C(=O)C(Cl)=C[C@@H]1C/C=C\CCCC(=O)OC
active: T-47D breast -16.9% | BT-549 breast -85.5% | MDA-MB-435 melanoma -43.7% | SW-620 colon -55.3% | MCF7 breast -71.2% | HCT-116 colon -83.7% | HCC-2998 colon -92.1% | KM12 colon -81.5%

O=C(CNC1CCCCC1)Nc1ccc(-c2nc3ccccc3s2)cc1
inactive: T-47D breast 69.1% | BT-549 breast 87.6% | MDA-MB-435 melanoma 90.4% | SW-620 colon 100% | MCF7 breast 28% | HCC-2998 colon 87.3% | KM12 colon 83.9%

Cc1ccc(S(=O)(=O)N2CCC(C(=O)Nc3ccc(F)cc3F)CC2)cc1
inactive: T-47D breast 88.8% | BT-549 breast 96.9% | MDA-MB-435 melanoma 95% | SW-620 colon 103% | MCF7 breast 93.2% | HCT-116 colon 101% | KM12 colon 109%

NC(N)=NC(N)=Nc1ccccc1-c1ccccc1
inactive: T-47D breast 108% | BT-549 breast 131% | MDA-MB-435 melanoma 103% | SW-620 colon 107% | MCF7 breast 110% | HCC-2998 colon 105% | KM12 colon 107%

Cc1c(C(=O)NCc2ccccc2)[n+](=O)c2cc(F)ccc2n1[O-]
inactive: T-47D breast 107% | BT-549 breast 121% | MDA-MB-435 melanoma 93.5% | SW-620 colon 107% | MCF7 breast 97.1% | HCT-116 colon 97.9% | HCC-2998 colon 88.4% | KM12 colon 111%

COc1cc(/C=C2\CCCC3=C2NC(C)=NC3c2cc(OC)c(OC)c(OC)c2)cc(OC)c1OC (centres undefined)
inactive: T-47D breast 79.2% | MCF7 breast 23% | HCC-2998 colon 11.9%
active: BT-549 breast 2.96% | MDA-MB-435 melanoma 5.2% | SW-620 colon -8.03% | KM12 colon 2.95%

O=C(Nc1ccc(Cl)cc1)c1cc(-c2ccc(F)cc2)c2sc(=O)[nH]c2n1
inactive: SW-620 colon 14.5% | HCC-2998 colon 22%
active: T-47D breast 3.75% | BT-549 breast -13.1% | MDA-MB-435 melanoma 8.39% | MCF7 breast 4.61% | HCT-116 colon 3.3% | KM12 colon 6.83%

COc1ccc(C(=O)/C=C/c2cc(C(=O)c3cc(OC)c(OC)c(OC)c3)ccc2OC)cc1
inactive: T-47D breast 68% | BT-549 breast 73.7% | MDA-MB-435 melanoma 51.8% | SW-620 colon 13.8% | MCF7 breast 20.9% | HCC-2998 colon 93.1% | KM12 colon 40.6%

CC(Br)C(O)c1cc2c(cc1Br)OCO2 (centres undefined)
inactive: T-47D breast 100% | BT-549 breast 96.6% | MDA-MB-435 melanoma 110% | SW-620 colon 104% | MCF7 breast 93% | HCC-2998 colon 111% | KM12 colon 108%

COc1cc(-c2n[nH]nc2-c2ccc3c(c2)OCCO3)cc(OC)c1OC
inactive: T-47D breast 40.5% | BT-549 breast 12% | SW-620 colon 19.4% | HCC-2998 colon 10.1%
active: MDA-MB-435 melanoma -11.4% | MCF7 breast 9.04% | HCT-116 colon 8.07% | KM12 colon 9.43%

COc1ccc(C(=O)N2CCN(C(=O)c3cc(OC)c(OC)c(OC)c3)CC2)cc1OCCCCOc1cc2c(cc1OC)C(=O)N1CCC[C@H]1C=N2
inactive: T-47D breast 85.4% | BT-549 breast 115% | MDA-MB-435 melanoma 108% | SW-620 colon 110% | MCF7 breast 98.8% | HCT-116 colon 101% | KM12 colon 129%

COc1cc(/C=C2\CCCC3=C2N=C2SC(C)=NN2C3c2cc(OC)c(OC)c(OC)c2)cc(OC)c1OC (centres undefined)
active: MDA-MB-435 melanoma -63.9% | HCT-116 colon -71.6% | KM12 colon -37.8%
inactive: T-47D breast 37.6% | SW-620 colon 10.3% | MCF7 breast 12.5% | HCC-2998 colon 55.4%

CC(=O)Nc1ccc(S(=O)(=O)N2C(=O)CCC2C(=O)Nc2ccccc2)cc1 (centres undefined)
inactive: T-47D breast 17.6% | MDA-MB-435 melanoma 27.7% | SW-620 colon 30.2% | MCF7 breast 19.2% | HCT-116 colon 26.5% | HCC-2998 colon 30.5% | KM12 colon 12.4%

COC1=CC(c2ccc[nH]2)=N/C1=C\c1[nH]c(C)c(CCCn2cc(CCCCCCCCC[C@@H]3Cc4cc(O)ccc4C4CC[C@]5(C)[C@@H](O)CC[C@H]5C43)nn2)c1C (some centres undefined)
inactive: T-47D breast 38.4% | BT-549 breast 67.6% | MDA-MB-435 melanoma 72.4% | SW-620 colon 44.8% | MCF7 breast 16.4% | HCC-2998 colon 36.4% | KM12 colon 16.2%

Nc1nc(N)c2nc(CNc3ccc(C(=O)CC(CCC(=O)O)C(=O)O)cc3)cnc2n1 (centres undefined)
inactive: T-47D breast 49.5% | BT-549 breast 63.3% | MDA-MB-435 melanoma 34.4% | SW-620 colon 25.7% | MCF7 breast 22.8% | KM12 colon 32.2%

COc1ccc2c(c1)C(=O)/C(=C/c1ccc(O)cc1)O2
inactive: T-47D breast 59.8% | MDA-MB-435 melanoma 93.2% | MCF7 breast 22.8% | HCC-2998 colon 114% | KM12 colon 101%
active: SW-620 colon 9.11% | HCT-116 colon 8.95%

c1ccn2nnnc2c1
inactive: BT-549 breast 67.2% | MDA-MB-435 melanoma 99.5% | SW-620 colon 106% | MCF7 breast 93.1% | HCT-116 colon 87.5% | HCC-2998 colon 91.6% | KM12 colon 99.5%
